Assay [1] is described as follows: Primary qHTS for small molecule stabilizers of the endoplasmic reticulum resident proteome: Secreted ER Calcium Modulated Protein (SERCaMP) assay (AID 1508630). Summed up: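 GLuc-SERCaMP-expressing SH-SY5Y cells, pretreated 16 h with compound, are challenged with thapsigargin to empty ER calcium stores; after 4 h, coelenterazine is added directly to the medium and luminescence is imaged.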
(In general: qHTS replaces the single test concentration by a dilution series.)

Assay [2] in a line: Primary qHTS for inhibitors of nuclear receptor binding SET domain protein 2 (NSD2) in an isogenic RCH-ACV NSD2 p.E1099K mutant (9B) (AID 1645876). Further: nearly all actives have a fitted effect of over 70% in size. Further: potency means the concentration at half of the fitted maximal effect.
Assay [3] in a line: Primary qHTS for inhibitors of nuclear receptor binding SET domain protein 2 (NSD2) in an RCH-ACV wild type WT cells (2C) (AID 1645877). Further: nearly all actives have a fitted effect of over 70% in size. Further: potency means the concentration at half of the fitted maximal effect.
Assay [4] concerns the target Cytochrome P450 2D6 (Homo sapiens) (UniProt P10635). Description: Cytochrome P450 family 2 subfamily D member 6 (CYP2D6) small molecule antagonists: luciferase biochemical (cell-free) qHTS assay (AID 1645840; active means well fitted curve in the direction sought with a large enough effect in the repeat runs; an effect the other way counts as inactive or inconclusive; further: nearly all actives have a fitted effect of over 55% in size; further: potency means the concentration at half of the fitted maximal effect). In outline: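 P450-Glo luminescent screen: recombinant CYP2D6 enzyme–proluciferin substrate mix preincubated with compound 10 min at room temperature, then NADPH regeneration added for 1 h at room temperature. Detection reagent added for 20 min; luciferin light read as relative luminescence units.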

The target of assay [5] is Cytochrome P450 2C9 (Homo sapiens) (UniProt P11712). Description: Cytochrome P450 family 2 subfamily C member 9 (CYP2C9) small molecule antagonists: luciferase biochemical (cell-free) qHTS assay (AID 1645842; active means well fitted curve in the direction sought with a large enough effect in the repeat runs; an effect the other way counts as inactive or inconclusive; further: nearly all actives have a fitted effect of over 55% in size; further: potency means the concentration at half of the fitted maximal effect). Summed up:
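Luminescence, after 20 min with luciferin detection reagent, reflected CYP2C9 turnover during a 1 h NADPH-driven reaction at 37C. Enzyme-substrate mix contained 0.4% bovine serum albumin and was preincubated with compound 10 min at room temperature.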

Assay [6] concerns the target N-terminal Xaa-Pro-Lys N-methyltransferase 1 (Homo sapiens) (UniProt Q9BV86). The assay is described as follows: Confirmatory qHTS for Inhibitors of N-terminal methyltransferase 1 (NTMT1): MTaseGlo Assay (AID 1645874). Further: nearly all actives have a fitted effect of over 65% in size. Further: potency means the concentration at half of the fitted maximal effect. In outline: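 Preincubation of NTMT1 (125 nM) plus SAM (100 uM) with test compounds lasted 15 min; methylation of 1 uM SPKRIA then proceeded 30 min in the dark at room temperature. Luciferase signal reported SAH produced.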

The structures appear in SMILES notation. Values joined by “and” are separate entries in the source; they are usually repeats but may differ in a detail not shown here. Equal entries are not always repeated. Results filed as inconclusive are left out. Active and inactive are the calls of the source. Unless noted, the call rests on the fitted dose curve; in most records, active means well fitted curve in the direction sought with a large enough effect; inconclusive means small, poorly fitted or top-dose-only effect, or another doubt; inactive means no such curve, though single readings can be large; an effect the other way counts as inactive or inconclusive.

Cytochrome P450 2C9 (Homo sapiens), sequence (P11712 whole entry, looked up): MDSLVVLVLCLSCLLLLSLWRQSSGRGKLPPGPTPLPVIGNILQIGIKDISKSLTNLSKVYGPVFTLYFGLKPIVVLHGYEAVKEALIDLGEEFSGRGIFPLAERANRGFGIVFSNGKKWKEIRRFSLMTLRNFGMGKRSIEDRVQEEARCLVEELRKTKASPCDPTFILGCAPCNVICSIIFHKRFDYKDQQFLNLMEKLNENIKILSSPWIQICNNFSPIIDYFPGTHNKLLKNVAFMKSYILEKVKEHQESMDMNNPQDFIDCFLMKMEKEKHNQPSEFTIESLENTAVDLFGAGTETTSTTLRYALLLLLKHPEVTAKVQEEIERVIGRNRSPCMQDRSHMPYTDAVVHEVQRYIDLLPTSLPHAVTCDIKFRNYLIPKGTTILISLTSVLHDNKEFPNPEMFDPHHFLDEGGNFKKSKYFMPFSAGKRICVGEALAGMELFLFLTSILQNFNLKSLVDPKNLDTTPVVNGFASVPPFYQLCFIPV
Cytochrome P450 2D6 (Homo sapiens), sequence (P10635 whole entry, looked up): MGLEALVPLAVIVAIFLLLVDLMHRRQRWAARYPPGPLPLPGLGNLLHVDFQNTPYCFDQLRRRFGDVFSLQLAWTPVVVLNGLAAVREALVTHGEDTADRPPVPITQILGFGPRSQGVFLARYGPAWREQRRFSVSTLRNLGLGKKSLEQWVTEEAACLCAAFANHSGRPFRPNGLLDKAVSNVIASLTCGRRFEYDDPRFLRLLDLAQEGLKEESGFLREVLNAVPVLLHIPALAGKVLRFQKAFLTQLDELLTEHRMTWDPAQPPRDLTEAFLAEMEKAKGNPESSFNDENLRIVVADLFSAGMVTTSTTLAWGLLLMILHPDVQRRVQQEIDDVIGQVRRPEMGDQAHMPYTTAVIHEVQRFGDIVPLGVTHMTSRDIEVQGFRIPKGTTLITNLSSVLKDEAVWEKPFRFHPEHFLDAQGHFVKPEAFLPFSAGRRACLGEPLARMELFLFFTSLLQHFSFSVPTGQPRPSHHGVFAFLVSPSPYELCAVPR
N-terminal Xaa-Pro-Lys N-methyltransferase 1 (Homo sapiens), sequence (Q9BV86 whole entry, looked up): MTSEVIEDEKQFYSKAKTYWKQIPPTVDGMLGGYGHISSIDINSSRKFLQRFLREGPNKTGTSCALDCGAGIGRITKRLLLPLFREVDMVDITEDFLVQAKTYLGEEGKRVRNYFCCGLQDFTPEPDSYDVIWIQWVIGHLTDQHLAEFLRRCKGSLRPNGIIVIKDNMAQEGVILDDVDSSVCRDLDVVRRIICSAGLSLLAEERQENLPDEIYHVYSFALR

For the compound `Cc1cc(Nc2cc(NC(=O)c3c(Cl)cccc3Cl)ccn2)nc(N)n1`, the Potency result in assay [1] was “inactive”. Moreover, the Potency in assay [2] is 0.417 µM (active); in assay [3] it was 0.291 µM (active).

Turning to `CNC(=O)c1cc(Oc2ccc(NC(=O)Nc3cc(C(C)(C)C)nn3-c3ccc4ncccc4c3)c(F)c2)ccn1`, in assay [4], the Potency result is “inactive”. Besides, the Potency in assay [5] was 6.74 µM (active); in assay [2], 3.65 µM (active) and 4.17 µM (active); in assay [3] it was 7.28 µM (active) and 5.25 µM (active).

As to `Cc1ccc(-c2ncn(-c3ccc(Nc4nccc(-c5cccc(N6CCOCC6)c5)n4)cc3)n2)cn1`, the Potency result in assay [1] is “inactive”. Moreover, the Potency in assay [2] is 1.05 µM (active); in assay [3], 0.662 µM (active).

On to `O=C(CCCCCCNC(=O)c1cnc(N(c2ccccc2)c2ccccc2)nc1)NO`, for which the Potency result in assay [1] was “inactive”. In addition, the Potency is 728 nM (active) and 2.95 µM (active) in assay [2]; 365 nM (active) and 2.09 µM (active) in assay [3].

For `Cn1cc(-c2[nH]c3cc(NC(=O)[C@H](N)C4CCCCC4)cc4c3c2C=NNC4=O)cn1`, in assay [4], the Potency result was “inactive”. The Potency in assay [5] was 9.52 µM (active); in assay [2], 578 nM (active) and 833 nM (active); in assay [3], 728 nM (active) and 742 nM (active).

For the compound `Cc1cnc(-c2cnc(NCCNc3ccc(C#N)cn3)nc2-c2ccc(Cl)cc2Cl)[nH]1`, the Potency in assay [4] was 1510 nM (active); in assay [5], 1.51 µM (active); in assay [2], 4.59 µM (active) and 3.72 µM (active); in assay [3] it was 3.25 µM (active) and 3.72 µM (active).

On to `CC(C)c1cc(C(=O)N2Cc3ccc(CN4CCN(C)CC4)cc3C2)c(O)cc1O`, for which the Potency result in assay [4] is “inactive”. For the same compound, the Potency is 12 µM (active) in assay [5]; 115 nM (active) and 148 nM (active) in assay [2]; 129 nM (active) and 166 nM (active) in assay [3].

Regarding `Cn1cc(-c2ccncc2)c(-c2ccc(OCc3ccc4ccccc4n3)cc2)n1`, the Potency in assay [4] is 7560 nM (active); in assay [5], 0.601 µM (active); in assay [2] it was 12.9 µM (active); in assay [3], 14.5 µM (active).

Regarding `Cn1cncc1[C@@](N)(c1ccc(Cl)cc1)c1ccc2c(c1)c(-c1cccc(Cl)c1)cc(=O)n2C`, the Potency is 16900 nM (active) in assay [4] and 0.169 µM (active) in assay [5]. Moreover, the Potency entry in assay [2] and in assay [3] was “inactive” each time.

`Nc1nc(-c2nn(Cc3ccccc3F)c3ncccc23)nc(N)c1N1CCOCC1`: the Potency result in assay [2] and in assay [3] was “inactive” throughout.

For the compound `Cc1cn(-c2cc(NC(=O)c3ccc(C)c(Nc4nccc(-c5cccnc5)n4)c3)cc(C(F)(F)F)c2)cn1`, the Potency in assay [2] was 8.2 µM (active) and 11.8 µM (active); in assay [3] it was 5.8 µM (active) and 2.35 µM (active).

With `OCc1ccc(-c2ccc(-c3ccc(CO)s3)o2)s1`, the Potency result in assay [6] was “inactive”. The Potency in assay [2] was 50.2 nM (active) and 934 nM (active); in assay [3], 31.7 nM (active) and 1.32 µM (active).

With `CN(C)CCCN=c1c2ccccc2n(C)c2[nH]c(=O)n(C)c(=O)c12`, the Potency is 13.2 µM (active) in assay [2] and 11.8 µM (active) in assay [3].

Regarding `N#Cc1c(O)c2c(-c3ccc(-c4ccccc4O)cc3)csc2[nH]c1=O`, the Potency result in assay [2] and in assay [3] was “inactive” throughout.

On to `O=C(O)c1ccc2cc(-c3ccc(O)c(C45CC6CC(CC(C6)C4)C5)c3)ccc2c1`, for which the Potency is 0.934 µM (active) in assay [2] and 0.59 µM (active) in assay [3].

In the case of `CC(=O)Nc1sc2c(c1-c1nc3ccccc3s1)CNC2`, the Potency in assay [2] and in assay [3] was 2.9 µM (active) in each case.

As to `O=C(NCCS(=O)(=O)c1ccc(C(F)(F)F)cn1)c1ccc(Cl)cc1`, the Potency entry in assay [2] and in assay [3] was “inactive” throughout.

Consider `O=C(O)CCCc1c[nH]c2ccccc12`, for which the Potency result in assay [2] and in assay [3] was “inactive” in each case.

`Cc1c(C)n(Cc2ccc(-c3ccccc3C(=O)O)cc2)c2ccc(C(=O)N[C@@H](C)c3ccc([N+](=O)[O-])cc3)cc12`: in assay [5], the Potency was 15.1 µM (active).

In the case of `O=C(Cc1ccc(-c2ccc(OCCN3CCOCC3)cc2)cn1)NCc1ccccc1`, the Potency result in assay [4] is “inactive”. Besides, the Potency is 459 nM (active) and 105 nM (active) in assay [2]; 258 nM (active) and 105 nM (active) in assay [3].

As for `CCN(CC)CCCCNc1ncc2cc(-c3cc(OC)cc(OC)c3)c(NC(=O)NC(C)(C)C)nc2n1`, the Potency was 16.4 µM (active) and 14.8 µM (active) in assay [2]; 14.6 µM (active) and 14.8 µM (active) in assay [3].

With `CN1CCN(c2cc(C(=O)Nc3ccc4c(c3)-c3c(c(C(N)=O)nn3-c3ccc(F)cc3)CC4)c(Cl)cn2)CC1`, the Potency in assay [2] is 7.42 µM (active); in assay [3] it was 8.33 µM (active).

`CCCCCN(CCC12CC3CC(CC(C3)C1)C2)C(=O)NCCCc1ccncc1`: the Potency in assay [3] is 16.3 µM (active).

Take `COc1cc2c(Oc3ccc(NC(=O)C4(C(=O)Nc5ccc(F)cc5)CC4)cc3F)ccnc2cc1OCCCN1CCOCC1`: the Potency in assay [5] is 3.01 µM (active); in assay [2] it was 515 nM (active) and 1.32 µM (active); in assay [3], 365 nM (active) and 833 nM (active).

For `CC(=O)Nc1nc(C)c(-c2ccc(Cl)c(S(=O)(=O)NCCO)c2)s1`, the Potency in assay [2] and in assay [3] was 1.32 µM (active) throughout.

As for `Cc1cn2cc(C(=O)N(C)CCO)cc(N[C@@H]3CCOc4cccc(C)c43)c2n1`, the Potency result in assay [2] and in assay [3] was “inactive” throughout.

`Cc1ccc(NC(=O)C2(c3ccc4c(c3)OC(F)(F)O4)CC2)nc1-c1cccc(C(=O)O)c1`: the Potency result in assay [4], in assay [2] and in assay [3] was “inactive” in each case.

Consider `COc1cc(-c2nn(C3CCC(N4CCN(C(C)=O)CC4)CC3)c3ncnc(N)c23)ccc1NC(=O)c1cc2ccccc2n1C` (stereo not drawn), for which the Potency in assay [5] is 3.01 µM (active); in assay [2], 183 nM (active) and 590 nM (active); in assay [3] it was 258 nM (active) and 1.05 µM (active).

Take `CN1CCN(c2ccc3nc(-c4c(N)c5c(F)cccc5[nH]c4=O)[nH]c3c2)CC1`: the Potency in assay [2] is 1.3 µM (active) and 742 nM (active); in assay [3], 1.16 µM (active) and 742 nM (active).

For the compound `CC(C)c1ccccc1Cc1cc(C(=O)Nc2ccc(S(=O)(=O)c3ccccc3C(C)(C)C)cc2)c(O)c(O)c1O`, in assay [2], the Potency is 13.2 µM (active).

For the compound `CC1(O)CC(c2nc(-c3ccc4ccc(-c5ccccc5)nc4c3)c3c(N)nccn23)C1` (stereo not drawn), the Potency in assay [5] was 2.13 µM (active) and 952 nM (active); in assay [2] it was 12.9 µM (active); in assay [3], 18.3 µM (active).

For `Cc1c(Cn2c(C)nc3c(C(=O)O)cc(N4CCOCC4)cc32)cccc1C(F)(F)F`, in assay [5], the Potency result was “inactive”.

Turning to `c1nc2nc(Nc3ccc(N4CCOCC4)cc3)nc(NC3CCCCC3)c2[nH]1`, the Potency is 632 nM (active) and 662 nM (active) in assay [2]; 563 nM (active) and 525 nM (active) in assay [3].

Take `CC[C@@]1(O)C(=O)OCc2c1cc1n(c2=O)Cc2cc3cc(O)ccc3nc2-1`: the Potency in assay [2] is 0.0209 µM (active); in assay [3] it was 0.0118 µM (active).

In the case of `COc1cccc(Nc2c(C(N)=O)cnc3c(C)cc(S(=O)(=O)c4cccc(C(=O)N(C)C)c4)cc23)c1`, the Potency in assay [5] is 0.849 µM (active).

For `CCCCOc1c(C(=O)c2c(F)cc(C)cc2F)cnc2n[nH]cc12`, the Potency result in assay [4] is “inactive”. Moreover, the Potency in assay [2] was 0.817 µM (active); in assay [3], 578 nM (active) and 235 nM (active).

Take `O=C(NC1CCNCC1)c1[nH]ncc1NC(=O)c1c(Cl)cccc1Cl`: the Potency in assay [2] is 0.662 µM (active); in assay [3], 0.59 µM (active).

In the case of `COc1ccc(OC)c(-c2nnc3ccc(-c4ccc(OC)c(O[C@@H]5CCOC5)c4)nn23)c1`, the Potency was 3.72 µM (active) in assay [2] and 2.95 µM (active) in assay [3].

With `Fc1cc(-c2cccc3ncc(-c4cnn(C5CCNCC5)c4)nc23)cc(F)c1CN1CCOCC1`, the Potency in assay [6] was 39800 nM (active).

As to `C[C@]12CC[C@H](O)CC1=CCC1C2CC[C@]2(C)C(n3cnc4ccccc43)=CCC12` (stereo partly drawn), the Potency result in assay [2] and in assay [3] was “inactive” throughout.

As for `CN(C1CCc2c(c3ccccc3n2CC(=O)O)C1)S(=O)(=O)c1ccc(F)cc1` (stereo not drawn), the Potency entry in assay [4], in assay [2] and in assay [3] was “inactive” throughout. Moreover, in assay [5], the Potency is 19 µM (active) and 13.5 µM (active).

Take `O=C(CCCCCCC(=O)Nc1ccc([C@H]2O[C@@H](CSc3nc(-c4ccccc4)c(-c4ccccc4)o3)C[C@@H](c3ccc(CO)cc3)O2)cc1)NO`: the Potency in assay [2] was 2.58 µM (active) and 4.28 µM (active); in assay [3] it was 2.58 µM (active) and 4.28 µM (active).

Take `COCCn1c2c([n+](Cc3cnccn3)c1C)C(=O)c1ccccc1C2=O`: the Potency in assay [2] is 0.0042 µM (active); in assay [3] it was 0.0059 µM (active).

Turning to `O=C(c1cncc(Br)c1)N1CCC(N2CCCC2)CC1`, the Potency result in assay [2] and in assay [3] was “inactive” in each case.

Consider `CC[C@H](CO)Nc1nc(NCc2ccccc2)c2ncn(C(C)C)c2n1`, for which the results for the Potency in assay [2] and in assay [3] were 14.8 µM (active) and 13.2 µM (active), respectively.

As for `Cc1cc(Nc2ncnc3ccc(-c4ccc(CNCCS(C)(=O)=O)o4)cc23)ccc1Oc1ccn2ncnc2c1`, the Potency is 12 µM (active) in assay [5]; 16.3 µM (active) and 16.6 µM (active) in assay [2]; 10.3 µM (active) and 14.8 µM (active) in assay [3].

For the compound `Cc1ccc(S(=O)(=O)Nc2cc(Cl)ccc2C(=O)Nc2nc(-c3ccccc3)cs2)cc1`, the Potency result in assay [2] and in assay [3] was “inactive” throughout.

`CN(C)c1nc(Cc2ccc(NC(=O)c3ccc4ccccc4c3)cc2)nc(Cl)c1CC(=O)O`: the Potency entry in assay [4], in assay [2] and in assay [3] was “inactive” in each case.

For the compound `Cn1c(=O)n(-c2ccc(C(C)(C)C#N)cc2)c2c3cc(-c4cnc5ccccc5c4)ccc3ncc21`, the Potency is 103 nM (active) and 38.2 nM (active) in assay [2]; 91.6 nM (active) and 42.8 nM (active) in assay [3].

Source of the values: PubChem BioAssay (NCATS).
